Hit rate of the full screen: of about 68,000 compounds, about 2,700 (4%) showed an effect of 50% or more. The sample holds strong results, similar compounds and a random draw of the others, so the mix is not that of the screen.

This experiment concerns Plasmodium berghei. Nature of the experiment: Screen against P. berghei liver stage (PbLuc), transformed with Luciferase, at 2uM. It counts as functional, HepG2. To be noted: tested at 2 uM.
As for `CC(C)(C)c1coc([C@@H]2COCCN2Cc2c[nH]c3ccccc23)n1`, the INHIBITION is listed as 27.44%.

On to `c1cnn(C[C@@H]2C[C@@H]3CN(CC4CC4)CC[C@@H]3N2c2nccs2)c1`, for which the INHIBITION is recorded as -11.68%.

As to `O=C(CNC(=O)C1CCCC1)NCC(O)c1ccc2ccccc2c1` (stereo not drawn), the INHIBITION came to 9.78%.

As for `Cc1nc(C(=O)NC2CCN(CCOc3ccc(Br)cc3)CC2)cs1`, the INHIBITION stood at 31.51%.

As for `Cc1cc2nc(SCC(=O)N3CCOCC3)n(CC(C)C)c(=O)c2[nH]1`, the INHIBITION is reported as 50.74%.

Turning to `Cc1nn2cnnc2c(C)c1CCC(=O)Nc1nc2c(s1)CCC2`, the INHIBITION is recorded as -4.37%.

Consider `Cc1nn(C)c(N2CCOCC2)c1CNCc1ccc(CO)c(F)c1`, for which the INHIBITION amounted to 63.05%.

For the molecule `CNc1cc(C)nc(NC2CCCN(C3Cc4ccccc4C3)C2)n1` (stereo not drawn), the INHIBITION worked out at 8.26%.

For `CN(C)C(=O)c1cnc(-c2ccc3c(c2)OCO3)s1`, the INHIBITION is listed as -197.6%.

On to `CS(=O)(=O)NCCNC(=O)Cc1ccc(Br)s1`, for which the INHIBITION is recorded as 12.55%.

For `Cc1nc(C(C)C)sc1C(=O)NCCSc1ccccn1`, the INHIBITION is -103.61%.

As for `Cc1ccc(-c2nc(CN3CC(n4nc(C)cc4C)C3)no2)cc1`, the INHIBITION came out at 31.55%.

On to `CC(C)c1nccn1C1CCCN(C(=O)c2ccc3c(c2)OCO3)C1` (stereo not drawn), for which the INHIBITION was 4.5%.

As to `Cn1ccnc1CN1CCN(CC(O)c2cccc(F)c2)CC1` (stereo not drawn), the INHIBITION was determined as -0.3%.

`Cc1cc(C)n2c(CCCNS(=O)(=O)c3ccc(F)cc3)nnc2n1`: the INHIBITION is listed as 6.62%.

For the molecule `COc1ccc(N(C)C(=O)C2CN(C)CCO2)cc1F` (stereo not drawn), the INHIBITION was 71.05%.

`Cc1cn(CC(=O)NC2CCC3(CC2)OCCO3)c2ccccc12`: the INHIBITION amounted to 70.17%.

As to `O=C(c1cccs1)N1CCC(n2nc(-c3ccco3)ccc2=O)CC1`, the INHIBITION is 38.1%.

For `CCOc1ccc(Cl)cc1C1CCCCN1` (stereo not drawn), the INHIBITION is given as 14.61%.

`CCN(CC)C(=O)[C@@H]1C[C@@H](n2cc(-c3ccccn3)nn2)CN1`: the INHIBITION is given as 38.67%.

Consider `Cc1nc(NCc2nonc2C)cc(C(C)Cn2nc(C)c(C)c2C)n1` (stereo not drawn), for which the INHIBITION was found to be 84.94%.

For `CCS(=O)(=O)N(C)c1ccc(C(=O)N2CCCC(C)C2)cc1` (stereo not drawn), the INHIBITION is 62.77%.

Take `COc1cccc2sc(N3CC(OC(C)=O)C3)nc12`: the INHIBITION came out at -5.98%.

Take `CSc1ccc(NCC(=O)NCC2CC2)cc1F`: the INHIBITION is reported as 55.66%.

With `O=C(Cc1cccs1)N1CC(c2nc(-c3cnccn3)no2)C1`, the INHIBITION turned out to be 50.2%.

For `CN(Cc1ccc(F)cc1)CC1(O)CCN(C(=O)c2ccsc2)C1` (stereo not drawn), the INHIBITION is on record as 47.4%.

Consider `Cc1ccnc(SCC(=O)Nc2csc3nc(=O)c(C)nn23)n1`, for which the INHIBITION came out at 35.42%.

`COc1ccnc(N2CCN(CC(O)CN3CCOCC3)CC2)n1` (stereo not drawn): the INHIBITION amounted to 58.05%.

For `COC(=O)c1cccn1C1CCN(C(=O)c2c(C)noc2C)CC1`, the INHIBITION came to 39.92%.

On to `c1ccc(Cn2ccnc2CNCC2CCCN2c2cccnn2)cc1` (stereo not drawn), for which the INHIBITION is recorded as 11.2%.

In the case of `O=C1CC(c2ccc(C(=O)O)cc2)c2ncn(-c3cccc(F)c3)c2N1` (stereo not drawn), the INHIBITION is -20.06%.

Turning to `CC1(C)CC(n2cc3nc(N4CCCC4)[nH]cc-3c2=O)CC(C)(C)N1`, the INHIBITION was found to be 6.2%.

Turning to `CC(C)N(C)Cc1nnc2n1CCCN(c1cnccn1)C2`, the INHIBITION is 20.01%.

`COc1cccc(CN2C[C@@H]3COC[C@]3(COCc3ccccn3)C2)c1`: the INHIBITION was 17.35%.

Take `COc1nccc(N2CC[C@H](N3CCOCC3)[C@H](CCCO)C2)c1C#N`: the INHIBITION was found to be -47.16%.

For `O=C(O)Cn1ccc(=O)c2cc(F)ccc21`, the INHIBITION came to 3.88%.

Regarding `COC(=O)[C@@H]1Cc2ncn(C)c2CN1S(=O)(=O)c1ccc(C)cc1`, the INHIBITION is 6.24%.

On to `c1ccc(-c2nnc(N3CCCC4(CCOC4)C3)s2)cc1` (stereo not drawn), for which the INHIBITION is -21.39%.

For the molecule `CN(C)Cc1cnc(C2CCN(C(=O)c3ccccc3F)C2)[nH]1` (stereo not drawn), the INHIBITION is on record as -17.01%.

Regarding `CC(C)(C)OCC1CN(Cc2cccs2)S(=O)(=O)c2cnccc2O1` (stereo not drawn), the INHIBITION is 35.6%.

As for `COc1ccc(C(C)NCCc2ccc(NC(C)=O)cc2)c(OC)c1` (stereo not drawn), the INHIBITION is listed as 26.99%.

Consider `CCN(C(=O)c1cc(C)nc2ccccc12)C1CC(=O)NC1=O` (stereo not drawn), for which the INHIBITION came out at 10.93%.

Regarding `Cc1ccc(C(CNCc2nccn2C)N2CCOCC2)s1` (stereo not drawn), the INHIBITION worked out at 69.82%.

Consider `CC[C@@]1(O)CCN(CCCOc2ccc(C(N)=O)cc2)C[C@H]1O`, for which the INHIBITION turned out to be -15.75%.

On to `Cc1cccc(CN2CCc3ncnc(-c4ccsc4)c3CC2)n1`, for which the INHIBITION is recorded as -1.33%.

`O=C(Cc1cccc2ccccc12)N1CCC(Nc2cccnn2)CC1`: the INHIBITION is reported as -58.05%.

As for `CC(C)=CCN1C[C@@H]2CN(C(=O)c3cnccc3C)C[C@]2(C(=O)O)C1`, the INHIBITION is -9.48%.

In the case of `O=C(c1ccccn1)N1CCCC(c2nccn2CC2CCC2)C1` (stereo not drawn), the INHIBITION is on record as 14.41%.

Consider `Cc1ccccc1-c1cncc(C2CCN(C3CCOCC3)CC2)n1`, for which the INHIBITION is 8.63%.

Consider `Cc1cc(CN(C)C(=O)CN2CC3(CCNCC3)OC2=O)n(C)n1`, for which the INHIBITION is 24.12%.

With `CN1CC(C(=O)NCc2cccnc2OCC(F)(F)F)CC1=O` (stereo not drawn), the INHIBITION is given as 9.21%.

As to `CC(=O)N1CCN(Cc2csc(-c3cnn(C)c3)n2)CC1`, the INHIBITION is -6.3%.

In the case of `Cc1cnn(CCC(=O)N2CCN(C(=O)C(C)C)[C@@H]3CS(=O)(=O)C[C@@H]32)c1`, the INHIBITION was 34.52%.

Take `CC(C)C(=O)N1CCCC1C(=O)Nc1ccc(F)c(F)c1` (stereo not drawn): the INHIBITION came to 55.29%.

Regarding `CCC(CC)c1cc(CNC(=O)N2CCCC(N(C)C)C2)on1` (stereo not drawn), the INHIBITION is reported as 28.23%.

As to `O=C(CN1CCOc2ccccc2C1)NCc1cc2n(n1)CCNC2`, the INHIBITION is reported as 5.75%.

As to `CCc1csc(CNC2CCN(Cc3ccccc3)C2)n1` (stereo not drawn), the INHIBITION was 50.59%.

As for `CN(Cc1cc2n(n1)CCN(C(=O)[C@H]1CCCO1)C2)Cc1nccs1`, the INHIBITION worked out at 24.08%.

Consider `CC(Nc1ccc2c(c1)CCC2)c1nc(C2CC2)no1` (stereo not drawn), for which the INHIBITION is 6.47%.

As for `CC(=O)NC1CCCN(C(=O)NCc2cc[nH]n2)C1` (stereo not drawn), the INHIBITION is 45.83%.

`CN(C)S(=O)(=O)N1CCC(c2nnc(C(F)(F)F)o2)CC1`: the INHIBITION stood at 14.97%.

`CCc1nc(N)nc(N2CCCC3(CCN(C)CC3)CC2)c1C`: the INHIBITION was -17.39%.

For the molecule `Cc1nc(C)n(CC2CCCN(CCOc3ccccc3C#N)C2)n1` (stereo not drawn), the INHIBITION is -70.51%.

On to `CCC(C)NC(=O)c1cc(S(=O)(=O)N(C)C)c(C)s1` (stereo not drawn), for which the INHIBITION was found to be 25.9%.

On to `COCCN1C(=O)c2ccc(C(=O)NCCc3c[nH]cn3)cc2C1=O`, for which the INHIBITION is 34.59%.

Regarding `CC(C)(C)OC(=O)N1CCC(NCc2cnn(C(C)(C)C)c2)CC1`, the INHIBITION is on record as -13.89%.

As for `CC(=O)N1CCN(CC(C)(O)c2cccc(C(F)(F)F)c2)CC1` (stereo not drawn), the INHIBITION stood at 1.63%.

For `COc1ccccc1C1(CNc2ncc(S(N)(=O)=O)s2)CC1`, the INHIBITION was 7.67%.

Source of the values: ChEMBL document CHEMBL4513216, “Probing the Open Global Health Chemical Diversity Library for Multistage-Active Starting Points for Next-Generation Antimalarials” (ACS Infect Dis, 2020).
